Compound activity as filed in PubChem BioAssay.
This is a sample that favours compounds with a hit; in the whole collection about 3% have one here.
HIF-2a block: HIF-2a reporter inhibitors, primary screen, luminescence, 786-0 RCC cells; 786-0 RCC cells HIF-2a reporter, luciferase luminescence, overnight; inhibition, % at 18.8 µM; 360,000 compounds, 0.72% hits;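 active = inhibition of the luminescence signal of 40% or more relative to plate controls, in a single-dose primary screen at 18.75 µM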
TRPM1 prom inh: inhibitors of MITF-dependent TRPM1 promoter reporter, primary screen, cell-based, SK-MEL-5, single point, luciferase; inhibition, % at 12.5 µM; 330,000 compounds, 0.83% hits; SK-MEL-5 TRPM1 promoter luciferase, 24 h;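 active = mean inhibition across replicates of 60% or more, whatever share of single replicates reaches that level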
CF NFkB block: inhibitors of PAF-induced NF-kB signaling, primary screen, cell-based, GFP fluorescence, uHTS; KKLEB NF-kB-GFP reporter, GFP fluorescence overnight; inhibition, % at 5 µM; 360,000 compounds, 0.86% hits; AID 588850, 2011;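 active = at least 50% inhibition at 5 µM, scaled per plate between neutral and stimulator controls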;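 note: PAF is a Pseudomonas aeruginosa culture filtrate used as stimulus; plate controls were PAF-stimulated DMSO wells for no effect and unstimulated DMSO wells for full effect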
ABHD5 PLIN5 PPI: ABHD5-PLIN5 interaction inhibitors, primary screen, cell lysate, split luciferase complementation, luminescence; inhibition, % at 4 µM; Perilipin-5 (Homo sapiens) + 1-acylglycerol-3-phosphate O-acyltransferase ABHD5 (Homo …; Split G. princeps luciferase complementation, 4 h; AID 602281, 2012; 360,000 compounds, 0.78% hits;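 active = inhibition above the mean inhibition across every tested compound plus 3 SD, cut at about 22% in these data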;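 note: 0% = DMSO only wells and the 100% control is not disclosed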
Peg3 prom inh-1: Peg3 promoter-driven luciferase inhibitors, primary screen, cell-based, HeLa, luciferase luminescence | HeLa PEG-Prom luciferase reporter, overnight | inhibition, % at 20 µM | 360,000 compounds, 1.7% hits | AID 588405, 2011;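 active = inhibition of at least 50% at 20 µM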
KKLEB cytotox: cytotoxicity in KKLEB CF airway cells, primary screen, cytotoxicity control for CF NF-kB inhibitor project, cell-based, uHTS, fluorescence assay plates; KKLEB CF airway cells viability, ATPlite luminescence, overnight; stronger effect = lower value; cells stimulated with P. aeruginosa culture filtrate; activity change (cytotoxicity), % at 5 µM; 360,000 compounds, 0.36% hits; AID 602141, 2011;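 active = corrected activity change at or below -50% at 5 µM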
Peg3 prom inh-2: Peg3 promoter reporter inhibitors, retest, confirmation, cell-based, HeLa, luciferase reporter, single concentration; shares compounds with Peg3 prom inh-1; HeLa PEG-Prom luciferase reporter, luminescence, overnight; inhibition, % at 20 µM; 1,300 compounds, 84% hits; AID 602417, 2012;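 active = at 20 µM dose, 40% or more inhibition averaged across four replicates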
CF NFkB conf: inhibitors of PAF-induced NF-kB signaling, retest, confirmation, cell-based, GFP fluorescence, single concentration | shares compounds with CF NFkB block | KKLEB CF airway cells, overnight | inhibition, % at 5 µM | 1,300 compounds, 64% hits | AID 602472, 2012; in the data active = inhibition above about 40%;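 note: stimulus PAF is a Pseudomonas aeruginosa filtrate and not platelet activating factor; plate controls were DMSO wells with stimulus for no effect and unstimulated DMSO wells for full effect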
* hit, by the source's call; / = not tested or not shown.

SMILES	HIF-2a block	TRPM1 prom inh	CF NFkB block	ABHD5 PLIN5 PPI	Peg3 prom inh-1	KKLEB cytotox	Peg3 prom inh-2	others
COc1ccc(-n2nnnc2C(CCSC)N2CCC(n3c(=O)[nH]c4ccccc43)CC2)cc1 (stereo not given)	-16	/	81*	1	56*	-24	42*	CF NFkB conf=70*
O=[N+]([O-])c1cc(F)c(N2CCCCCC2)cc1N1CCNCC1	-3	6	26	15	99*	-23	97*
CCCCn1nnnc1C(CCSC)N1CCC(n2c(=O)[nH]c3ccccc32)CC1 (stereo not given)	-8	/	-23	-3	52*	9	68*
Fc1ccc(CNCCc2c[nH]c3ccccc23)cc1	13	0	-6	5	-5	-12	/
COC(COC(N)=O)C1=C(N2CC2)C(=O)C(C)=C(N2CC2)C1=O (stereo not given)	-5	-3	89*	-22	98*	-37	97*
CC[n+]1c(-c2ccccc2)c2cc(N)ccc2c2ccc(N)cc21	2	/	-66	-23	55*	0	87*
Cc1ccc(-n2c(O)c(/C=N/c3ncc(Br)cc3Br)c(=O)[nH]c2=O)cc1	14	-17	22	17	34	8	/
CCS(=O)(=O)NC(C)c1nnc2n1-c1ccc(Br)cc1C(c1ccccc1Cl)=NC2 (stereo not given)	6	/	2	-1	-9	5	/
O=c1c2ccccc2nc(CSc2ncnc3nc[nH]c23)n1-c1ccc(Cl)c(Cl)c1	27	3	1	2	60*	-6	45*
CCOC(=O)[C@]12Cc3cc(C)ccc3[C@H]1N(Cc1ccccc1)C(=O)c1cc(F)c(F)cc12	15	/	/	9	/	/	/
C[n+]1c(-c2ccccc2)cc(-c2ccc(O)cc2)cc1-c1ccccc1	2	4	6	2	2	-2	/
FC(F)(F)c1ccc(-c2ccc3c(c2)CNCc2cnnn2-3)cc1	-172	/	-16	6	-204	-13	/
C[C@@H]1CN([C@@H](C)CO)C(=O)CCCn2nncc2CO[C@H]1CN(C)C(=O)Oc1ccc2ccccc2c1	-1	/	-42	4	13	17	/
CC(=O)OC1C(=O)OCC23CCC4(C)OC4C2OC2CC(OC(=O)C=CC=CC(=O)OCCC1C)C3(C)C21CO1 (stereo not given)	72*	83*	93*	-11	100*	-55*	/
COc1cc(C(=O)N/N=C/C23CC[C@@H](O)CC2(O)CC[C@@H]2[C@@H]3CCC3(C)C(C4=CC(=O)OC4)CCC23O)ccc1O (stereo not given in full)	7	-16	-13	-2	7	7	/
COc1ccc(-n2c(/C=C/c3ccc(O)c(OC)c3)nc3ccccc3c2=O)cc1	24	4	33	-1	56*	-27	69*
CCC1(OC(=O)CN)C(=O)OCc2c1cc1n(c2=O)Cc2cc3ccccc3nc2-1 (stereo not given)	34	80*	79*	-6	84*	-34	73*
CCOC(=O)C1CCN(/C=C2/C(=O)NC(=S)N(c3ccccc3F)C2=O)CC1	20	7	-3	-2	3	3	/
OCC1CO1 (stereo not given)	7	-2	-10	5	-1	4	/
CC(=O)OC1(C)CC(C)C(=O)C(C(O)CC2CC(=O)NC(=O)C2)C1 (stereo not given)	77*	84*	81*	-1	105*	-44	98*	CF NFkB conf=114*
O=C1NCN(c2ccccc2)C12CCN(C(c1cccs1)c1nnnn1Cc1ccccc1)CC2 (stereo not given)	16	/	-11	-9	50*	-2	40*
Cc1cc(-c2cc(C)c(N)c(C)c2)cc(C)c1N	15	0	2	-1	-9	4	/
Clc1cccc(N2Cc3ccccc3-n3nncc3C2)c1	7	/	13	9	10	-27	/
COc1cc(C)c(CNCCc2c[nH]c3ccccc23)cc1C	17	42	22	-10	95*	-9	/
O=C(NN=Cc1ccc(N(CCCl)CCCl)cc1)C(=O)c1c[nH]c2ccccc12	-3	12	12	1	17	-13	/
SMILES	HIF-2a block	TRPM1 prom inh	CF NFkB block	ABHD5 PLIN5 PPI	Peg3 prom inh-1	KKLEB cytotox	Peg3 prom inh-2	others
CC[n+]1c(/C=C/N(C)c2ccccc2)sc2ccc(Cl)cc21	0	67*	27	-1	35	-45	/
Cc1ccc(S(=O)(=O)NP(=O)(Oc2ccccc2)Oc2ccccc2)cc1	-2	4	7	-1	4	-2	/
CCOC(=O)CNC(=O)N1Cc2cc(-c3cccc(F)c3)ccc2-n2nncc2C1	3	/	-21	20	-2	-15	/
COc1ccc(NC(=S)N2Cc3ccccc3-n3nncc3C2)c(OC)c1	6	/	-3	-6	15	-16	/
COc1ccc(-c2ccc3c(c2)CN(C(=O)CCc2ccccc2)Cc2cnnn2-3)cc1	11	/	-27	7	26	-10	/
COC1C(C)OC(OC2CC(C)(O)Cc3cc4c(c(O)c32)C(=O)c2c(O)cc3c(c2C4=O)OC2OC3(C)C(O)C(N(C)C)C2O)C(OC)C1(C)OC (stereo not given)	14	64*	2	2	34	4	/
COc1cccc2c1N=C1CCCC3CN(C(C)=O)CCC123 (stereo not given)	11	-7	19	3	11	-15	/
CC(=O)OC1CC(OC2C(O)CC(OC3C(O)CC(OC4CCC5(C)C(CCC6C5CCC5(C)C(C7=CC(=O)OC7)CCC65O)C4)OC3C)OC2C)OC(C)C1OC1OC(CO)C(O)C(O)C1O (stereo not given)	82*	80*	82*	-6	107*	-58*	/
CC(OC(=O)c1cn(C)c2ccccc12)C(=O)N(C)c1ccccc1 (stereo not given)	16	-4	-6	-4	14	-1	/
C[N+](C)(C)CC1CCCC(C[N+](C)(C)C)C1=O (stereo not given)	17	-4	6	-5	83*	-5	/
CC(=O)OC1CC[C@]2(C#N)[C@H]3CC[C@]4(C)[C@H](C5C=CC(=O)O5)CCC4(O)C3CCC2(O)C1 (stereo not given in full)	4	34	22	4	76*	-15	87*
